Screening results from PubChem BioAssay.
Sampled rows, rich in hits. Any-hit rate of the full collection: about 18%.
TDP1 block: inhibitors of human tyrosyl-DNA phosphodiesterase TDP1; Q9NUW8; recombinant TDP1, AlphaScreen DNA substrate cleavage; Potency, µM (top dose mostly 130 µM), most hits filed as inhibitors; 0.28% of 350,000 active; note: nearly all actives have a fitted effect of over 40% in size
Target sequence (Q9NUW8 whole entry, looked up): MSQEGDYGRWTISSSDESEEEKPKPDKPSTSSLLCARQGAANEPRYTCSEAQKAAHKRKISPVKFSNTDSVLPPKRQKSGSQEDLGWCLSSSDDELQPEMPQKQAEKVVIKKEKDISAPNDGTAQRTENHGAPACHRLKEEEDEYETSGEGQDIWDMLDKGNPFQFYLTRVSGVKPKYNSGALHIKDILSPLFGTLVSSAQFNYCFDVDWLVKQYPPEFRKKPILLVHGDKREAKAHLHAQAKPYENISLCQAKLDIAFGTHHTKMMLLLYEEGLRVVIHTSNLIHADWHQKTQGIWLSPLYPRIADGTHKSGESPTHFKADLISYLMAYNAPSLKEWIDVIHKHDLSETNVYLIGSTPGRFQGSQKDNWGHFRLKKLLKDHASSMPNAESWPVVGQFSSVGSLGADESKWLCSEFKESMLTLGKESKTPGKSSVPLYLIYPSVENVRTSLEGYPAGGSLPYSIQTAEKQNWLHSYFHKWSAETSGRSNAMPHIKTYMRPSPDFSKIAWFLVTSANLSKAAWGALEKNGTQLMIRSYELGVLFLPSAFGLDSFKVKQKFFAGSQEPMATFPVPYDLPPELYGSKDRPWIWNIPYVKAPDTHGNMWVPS
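Steps: enzyme plus compound, 15 min RT; add biotin/phosphotyrosine-FITC oligonucleotide (15 nM final), react 5 min; add donor/acceptor beads (10 ug/ml final), 10 min; read AlphaScreen. Tdp1 at 1 nM final.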
DT40 TDP1 no CPT: qHTS for Inhibitors of human tyrosyl-DNA phosphodiesterase 1 (TDP1): qHTS in cells in absence of CPT; DT40 Tdp1-/- hTDP1 cells, no CPT, ATP luminescence, 48 h; Potency, µM (series often up to 46.2 µM), most hits filed as inhibitors; 15% of 420,000 active; note: nearly all actives have a fitted effect of over 55% in size
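Growth of hTDP1-complemented DT40 Tdp1-knockout cells is measured by ATP luminescence after at least 48 hr compound exposure at 37 °C, with DMSO substituting for the 20 nM CPT used in the parallel screen.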
DT40 TDP1 CPT: DT40-hTDP1 cell growth loss with CPT | 12% of 420,000 active | chicken DT40 Tdp1-/-;hTDP1 cells + 20 nM CPT, ATP luminescence, 48 h | AID 686979 | Potency, µM (top dose mostly 46.2 µM), hits mostly inhibitors; note: nearly all actives have a fitted effect of over 55% in size
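Chicken DT40 Tdp1-/- cells stably complemented with human TDP1 were seeded at 400 cells/well in medium containing 20 nM camptothecin, exposed to pin-transferred compounds, and grown at 37 °C for at least 48 hr. Viability was read as ATP luminescence.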
Six1-Eya2 blk: inhibitors of human Six1/Eya2 interaction; activity change, % (no concentration beside the values); AlphaScreen GST-Six1/His-Eya2 binding, biochemical; stronger effect = lower value; Q15475+O00167; 0.56% of 360,000 active; in the data active = activity change below about -65%; inconclusive = mostly about -30% to -63%
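Compounds are tested against tagged Six1 and Eya2 proteins bridged by glutathione donor and nickel acceptor beads; after a one-hour incubation at 37 °C without light, AlphaScreen emission is recorded.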
IL-1B inflam inh: blocks inflammasome-driven IL-1 beta release; THP-1 LPS/ATP IL-1B secretion, AlphaLISA, 16 h; stronger effect = lower value; activity change, % at 57.5 µM; 4.7% of 360,000 active; in the data active = activity change below about -50%; inconclusive = mostly about -30% to -49%
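Secreted IL-1B measured by AlphaLISA bead assay after 16 h compound exposure of THP-1 cells; compounds (final up to 57.5 uM) added 1 h before LPS (250 ng/mL) and ATP (1.25 mM) stimulation; lower signal means less secretion.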
CtBP-E1A blk: CtBP/E1A binding inhibition; AlphaScreen GST-E1A/His-CtBP binding, 1536-well; stronger effect = lower value; activity change, % (test concentration not listed); 0.49% of 340,000 active; AID 651724; in the data active = activity change below about -65%; inconclusive = mostly about -30% to -63%
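AlphaScreen with 125 nM GST-E1A and 125 nM His-CtBP (5X stocks) in Tris pH 8.0, 300 mM NaCl, BSA, Tween 20, TCEP. Compounds preincubated 2 h at 37 deg C, then glutathione donor/nickel acceptor beads added for 1 h at 37 deg C in dark.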
A number is an active result; - = inactive; ? = inconclusive; . = no result shown; [ ] = another dose, or the depositor's remark. Unless noted, calls come from the whole dose curve; as a rule, active = well fitted curve in the direction sought with a large enough effect; inconclusive = small, poorly fitted or top-dose-only effect, or another doubt; inactive = no such curve, though single readings can be large; an effect the other way counts as inactive or inconclusive.

SMILES	TDP1 block	DT40 TDP1 no CPT	DT40 TDP1 CPT	Six1-Eya2 blk	IL-1B inflam inh	CtBP-E1A blk
O=C(Nc1ccc(Oc2ccccc2)cc1)C1CCN(S(=O)(=O)c2ccccc2)CC1	.	9.2µM	?	.	.	.
COc1ccc(-c2[nH]c(-c3ccc(Cl)cc3)nc2SCC(=O)NCC2CCCO2)cc1 (centres undefined)	-	7.31µM	10.3µM	.	.	.
Cc1ccc(C)c(CN2C(=O)CSc3ccc(C(=O)NCc4ccc(F)cc4)cc32)c1	-	?	16µM	.	.	.
COc1ccc(N2CC(C)Cn3c2nc2c3c(=O)n(Cc3ccc(F)cc3)c(=O)n2C)c(OC)c1 (centres undefined)	-	?	?	-	-	-
N#CC1=C(N)SC(N)=C(C#N)C1c1ccnc2ccccc12	-	?	?	-	-	-
CCCCCCCOc1ccc(C2(C)NC(=O)NC2=O)cc1 (centres undefined)	-	?	-	-	-	-
COc1ccc(NC(=O)C23CC4CC(C2)CC(n2cnc(Br)n2)(C4)C3)c(OC)c1	-	?	?	-	-	-
Cc1nc(SC(C)C(=O)Nc2c(C)n(C)n(-c3ccccc3)c2=O)nc(C)c1C (centres undefined)	-	-	-	-	-	.
CCCc1cc(C(=O)Nc2cccnc2)no1	-	-	9.2µM	-	-	-
Cc1ccc(S(=O)(=O)N2CCCCC2)cc1C(=O)OC(C)C(=O)NC1CCCCC1C (centres undefined)	-[0.505 µM]	?	?	-	-	-
O=C(CC(O)c1ccncc1)c1ccccc1O (centres undefined)	.	?	?	-	-63	-
C=CCc1cccc(/C=N/NC(=O)c2ccccc2Br)c1O	-	?	?	-	-	-
CCN(CC)S(=O)(=O)c1cc(NC(=O)COC(=O)c2c(C)noc2C)ccc1C	-	-	?	-	-50	-
Cc1ccccc1OCCC(=O)N(CC(=O)Nc1ccccc1C(F)(F)F)Cc1ccco1	.	-	-	-	-	-
COc1cccc(CNC(=O)Cn2cc3c(n2)-c2c(oc(C(=O)N4CCOCC4)c2C)CC3)c1	-	21µM	18µM	.	.	.
C[C@@H](c1ccccc1)N1C[C@@H](COCc2ccccc2)Oc2cc(N3CC[C@H](N(C)C)C3)ccc2S1(=O)=O	.	-	-	-	-	-
O=C(CSc1nc2sc3c(c2c(=O)n1-c1ccccc1)CCCC3)N/N=C/c1ccccc1C(=O)O	22µM	-	-	-	-	-
CCSc1nsc(NC(=O)Nc2ccccc2F)n1	.	16.4µM	18.4µM	-	-93.3	-
COC(=O)C(=Cc1ccc(OCc2ccc([N+](=O)[O-])cc2)c(OC)c1)C(=O)OC	-	13µM	9.2µM	-	-92	-
CC1(NC(=O)CC(c2ccccc2)(c2ccccc2)c2ccccc2)CCN(CCCc2ccccc2)C1=O (centres undefined)	-	21µM	23µM	-	-	-
CCCc1ccc(NC(=O)C2CCCN(c3cnccn3)C2)cc1 (centres undefined)	-	21µM	21µM	-	-	.
O=C(CCc1ccccc1)NNC(=O)c1ccco1	-	-	-	-	-	-
CC[C@H](C)[C@H](NC(=O)[C@H](CC(=O)O)NC(=O)[C@H](CC(N)=O)NC(=O)[C@@H](NC(=O)[C@H](CCCNC(=N)N)NC(=O)[C@@H](NC(=O)[C@@H](NC(=O)[C@@H](NC(=O)[C@@H](NC(=O)[C@H](CCCCN)NC(=O)[C@@H](NC(=O)[C@H](CC(C)C)NC(=O)[C@@H](NC(=O)[C@H](CCCCN)NC(=O)[C@@H](NC(=O)[C@H](CC(=O)O)NC(=O)[C@H](CC(=O)O)NC(=O)[C@H](CCC(N)=O)NC(=O)[C@@H](NC(=O)[C@H](CCCCN)NC(=O)[C@H](CCC(N)=O)NC(=O)[C@@H](NC(=O)[C@@H]1CCCN1C(=O)[C@@H](N)C(C)C)[C@@H](C)CC)C(C)C)[C@@H](C)O)[C@@H](C)O)[C@@H](C)CC)[C@@H](C)O)[C@@H](C)CC)C(C)C)[C@@H](C)O)[C@@H](C)CC)C(=O)N[C@@H](CO)C(=O)N[C@@H](Cc1cnc[nH]1)C(=O)N[C@H](C(=O)N[C@@H](CCC(N)=O)C(=O)N[C@@H](CO)C(=O)N[C@H](C(=O)N[C@@H](CO)C(=O)N[C@@H](CO)C(=O)N[C@@H](CCCCN)C(=O)N[C@@H](CCC(N)=O)C(=O)N[C@@H](CCCCN)C(=O)O)C(C)C)[C@@H](C)O	-	.	.	.	.	.
COc1ccccc1C(=O)NNC(=O)c1cc2ccccc2cc1O	.	18.4µM	13µM	-	-	-
COc1ccc(CCC(=O)NCc2nc3cccnc3n2Cc2ccc(F)cc2)cc1	-	?	?	.	.	.
SMILES	TDP1 block	DT40 TDP1 no CPT	DT40 TDP1 CPT	Six1-Eya2 blk	IL-1B inflam inh	CtBP-E1A blk
O=C(NCCCN1CCOCC1)c1ccc(CSc2ccc(Cl)cc2)cc1	-	20.6µM	25.9µM	-	-62.1	-
COc1cccc(O)c1CN1CCC2(CC1)c1ccccc1[C@@H](NC(=O)c1ccsc1)[C@@H]2OC	.	?	-[9.04 µM]	.	.	.
O=C(O)c1ccccc1C(=O)NNc1ccc(Cl)cc1Cl	-	-	-	-	-	.
CC1CCC(Nc2ncnc3onc(-c4ccc(Cl)cc4)c23)CC1 (centres undefined)	-	?	?	.	.	.
CCOc1cc2[nH]c(=O)n(CCCCC(=O)N3CCN(c4ccc(OC)cc4)CC3)c(=O)c2cc1OCC	-	9.2µM	16µM	.	.	.
Cc1c(C(=O)N2CCOCC2)oc2c1-c1nn(CC(=O)NCc3cccc(F)c3)cc1CC2	-	?	?	.	.	.
COc1ccc(C(=O)Nc2cccc(-c3nc4cccnc4s3)c2C)c(OC)c1	-	11.6µM	20.6µM	.	.	.
COc1ccccc1CN(Cc1nc2ccccc2c(=O)[nH]1)C(=O)Nc1cccc(C)c1	-	3.7µM	3.3µM	-	-	-
COc1ccccc1-c1cccc(-c2nc(C(=O)Nc3nccs3)cc3c2[C@H](CCO)N(C(C)=O)C3)c1	.	5.8µM	6.51µM	-	?	-
O=C(Cc1ccccc1)N[C@@H]1c2ccccc2CC[C@@H]1OCc1ccccc1	-	-	-	-	-	-
COc1ccc(Cc2c(-c3cccc(Br)c3)nc3ccc(Cl)cn23)c(C)c1	.	?	-	-	-	-
Fc1ccc(CNc2nc(-c3ccc(Cl)cc3)cc(C(F)(F)F)n2)cc1	.	18µM	23µM	.	.	.
CCCNC(=O)C(CC)NC(=O)c1ccc(C#N)cc1 (centres undefined)	-	-	-	-	-	-
Cc1cccc(NC(=O)[C@H](C)NC(=O)[C@@H]2Cc3ccccc3CN2C(=O)OC(C)(C)C)c1	-	-	-	-	-	.
CCc1ccc(NC(=S)N(Cc2cccnc2)Cc2ccco2)cc1	-	18µM	?	-	-67	-
CCOC(=O)C1(C)CCCN(C(=O)c2cccc(C(F)(F)F)c2)C1 (centres undefined)	.	?	?	-	-	-
CCCc1cc(C(=O)Nc2cccc(Cl)c2)no1	-	-	-	-	-	-
O=C(CCN1C(=O)C2C3C=CC(C3)C2C1=O)N1CCN(c2ccccn2)CC1 (centres undefined)	-	-	-	-	-	-
O=C(NCCCN1CCOCC1)c1ccc(Sc2ccc(F)cc2)c([N+](=O)[O-])c1	-	16.4µM	?	-	-	-
COc1ccc(-n2c(=O)c(C)nc3cnc(Oc4ccccc4)nc32)cc1	.	?	-	.	.	.
COc1ccc(NC(=O)CN2C(=O)CSC(C)C2=O)c(OC)c1 (centres undefined)	-	-	-	-	-	.
COc1ccc(NC(=O)c2ccc(S(=O)(=O)N3CCCCCC3)cc2)c(OC)c1	-	13µM	-	-	-	-
CC(=O)OC[C@@H]1O[C@@H](O/N=C2/C[C@@H](O)[C@@H](O)[C@@H]3[C@@H]4C(=O)N([C@@H](C)c5ccccc5)C(=O)[C@H]4CC[C@H]23)[C@H](OC(C)=O)[C@H](OC(C)=O)[C@@H]1OC(C)=O	-[21 µM]	.	.	.	.	.
O=C(NNS(=O)(=O)c1ccccc1[N+](=O)[O-])c1ccc(F)cc1	-	16.4µM	?	-	-	-
